# According to PubChem BioAssay (NCATS):
# Results filed as inconclusive are left out. Entries that show only a call come without a potency. A number with no mark means an inactive call. The source made the active and inactive calls. Unless noted, calls follow the shape of the dose curve; as a rule, active = well fitted curve in the direction sought with a large enough effect; inconclusive = small, poorly fitted or top-dose-only effect, or another doubt; inactive = no such curve, though single readings can be large; an effect the other way counts as inactive or inconclusive.
# Assays:
# [1] = molecular target: Calcium and integrin-binding protein 1 (Homo sapiens) (UniProt Q99828); assay: Validation qHTS for Identification of Calcium Integrin Binding protein 1 (CIB1) Competitor (AID 1508618); details: CIB1-GST / FITC-alphaIIb peptide fluorescence polarization; series mostly up to 114 µM
# Calcium and integrin-binding protein 1 (Homo sapiens), sequence (Q99828 whole entry, looked up): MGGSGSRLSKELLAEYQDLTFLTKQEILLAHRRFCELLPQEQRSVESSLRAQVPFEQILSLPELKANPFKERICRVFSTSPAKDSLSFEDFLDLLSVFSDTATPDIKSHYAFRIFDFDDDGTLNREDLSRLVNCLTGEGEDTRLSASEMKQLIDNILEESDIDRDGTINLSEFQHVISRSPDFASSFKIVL
# Procedure, shortened: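 CIB1-GST (1 uM final) in 5 mM HEPES pH 7.4, 125 mM NaCl, 5 mM CaCl2, 0.01% Tween20 was preincubated 15 min at room temperature with compound (up to 114 uM), then FITC-alphaIIb peptide (100 nM) added for 15 min; fluorescence polarization read.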
# [2] = molecular target: Calcium and integrin-binding protein 1 (Homo sapiens) (UniProt Q99828); assay: Primary qHTS for Identification of Calcium Integrin Binding Protein 1 (CIB1) Competitor (AID 1508620); details: CIB1-GST / FITC-alphaIIb peptide fluorescence polarization; series mostly up to 57.7 µM;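 also: GST tagged CIB1 binding a fluorescein labelled alphaIIb integrin peptide tracer; top concentration of the series differs between compounds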
# Procedure, shortened: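 CIB1-GST (1 uM final) and compound incubated 15 min at room temperature before adding FITC-alphaIIb peptide tracer (100 nM final). Competition for binding read by fluorescence polarization (ex 480, em 540) after another 15 min at room temperature.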
# [3] = Primary qHTS for small molecule stabilizers of the endoplasmic reticulum resident proteome: Secreted ER Calcium Modulated Protein (SERCaMP) assay (AID 1508630); details: SH-SY5Y GLuc-SERCaMP (Gaussia luciferase released on ER calcium loss) secretion, thapsigargin, luminescence; series mostly up to 38.4 µM
# Procedure, shortened: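 GLuc-SERCaMP-expressing SH-SY5Y cells, pretreated 16 h with compound, are challenged with thapsigargin to empty ER calcium stores; after 4 h, coelenterazine is added directly to the medium and luminescence is imaged.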
# [4] = Counterscreen qHTS for small molecule stabilizers of the endoplasmic reticulum resident proteome: GLuc-NoTag assay (AID 1508627); details: Gaussia luciferase NoTag secretion counterscreen, luminescence, thapsigargin 100 nM for final 4 h; series mostly up to 76.4 µM;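 also: SH-SY5Y cells given compound then 100 nM thapsigargin to empty ER calcium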
# Procedure, shortened: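 Luminescence of Gaussia luciferase secreted into the medium (coelenterazine, 0.07x final, unlysed cells) was the read-out. Human SH-SY5Y neuroblastoma cells constitutively secreting untagged GLuc received compound for 19 h, then 100 nM thapsigargin for 4 h.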
# [5] = Cell Viability qHTS for small molecule stabilizers of the endoplasmic reticulum resident proteome (AID 1508629); details: cell viability counter-screen, 100 nM thapsigargin for final 4 h;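 also: compound exposure about 46 h in total before the viability read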; also: potency is read from the fitted curve at half-maximal effect;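 as to max response: human SH-SY5Y neuroblastoma cells carrying the GLuc-SERCaMP reporter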
# [6] = molecular target: Cytochrome P450 2D6 (Homo sapiens) (UniProt P10635); assay: Cytochrome P450 family 2 subfamily D member 6 (CYP2D6) small molecule antagonists: luciferase biochemical (cell-free) qHTS assay (AID 1645840; active = well fitted curve in the direction sought with a large enough effect in the repeat runs; an effect the other way counts as inactive or inconclusive; also: nearly all actives have a fitted effect of over 55% in size); details: P450-Glo CYP2D6 enzyme, luciferin luminescence, 1 h; series mostly up to 57.4 µM
# Cytochrome P450 2D6 (Homo sapiens), sequence (P10635 whole entry, looked up): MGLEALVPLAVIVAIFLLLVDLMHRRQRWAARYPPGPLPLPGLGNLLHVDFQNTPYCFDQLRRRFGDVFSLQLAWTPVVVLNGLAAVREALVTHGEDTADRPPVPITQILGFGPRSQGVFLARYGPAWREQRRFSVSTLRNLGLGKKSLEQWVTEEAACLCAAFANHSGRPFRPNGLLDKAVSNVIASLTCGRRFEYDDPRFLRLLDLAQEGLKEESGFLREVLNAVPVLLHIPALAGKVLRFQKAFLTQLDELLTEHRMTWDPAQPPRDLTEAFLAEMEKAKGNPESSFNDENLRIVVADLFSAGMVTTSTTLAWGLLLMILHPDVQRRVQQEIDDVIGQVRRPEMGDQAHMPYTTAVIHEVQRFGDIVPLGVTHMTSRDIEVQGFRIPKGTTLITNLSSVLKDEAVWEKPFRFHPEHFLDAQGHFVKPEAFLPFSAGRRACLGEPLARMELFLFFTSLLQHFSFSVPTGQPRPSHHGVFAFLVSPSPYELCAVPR
# Procedure, shortened: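 P450-Glo luminescent screen: recombinant CYP2D6 enzyme–proluciferin substrate mix preincubated with compound 10 min at room temperature, then NADPH regeneration added for 1 h at room temperature. Detection reagent added for 20 min; luciferin light read as relative luminescence units.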
# [7] = molecular target: Cytochrome P450 3A4 (Homo sapiens) (UniProt P08684); assay: Cytochrome P450 family 3 subfamily A member 4 (CYP3A4) small molecule antagonists: luciferase qHTS assay (AID 1645841; active = well fitted curve in the direction sought with a large enough effect in the repeat runs; an effect the other way counts as inactive or inconclusive; also: nearly all actives have a fitted effect of over 45% in size); details: P450-Glo CYP3A4 enzyme assay, luciferin luminescence; series mostly up to 57.4 µM
# Cytochrome P450 3A4 (Homo sapiens), sequence (P08684 whole entry, looked up): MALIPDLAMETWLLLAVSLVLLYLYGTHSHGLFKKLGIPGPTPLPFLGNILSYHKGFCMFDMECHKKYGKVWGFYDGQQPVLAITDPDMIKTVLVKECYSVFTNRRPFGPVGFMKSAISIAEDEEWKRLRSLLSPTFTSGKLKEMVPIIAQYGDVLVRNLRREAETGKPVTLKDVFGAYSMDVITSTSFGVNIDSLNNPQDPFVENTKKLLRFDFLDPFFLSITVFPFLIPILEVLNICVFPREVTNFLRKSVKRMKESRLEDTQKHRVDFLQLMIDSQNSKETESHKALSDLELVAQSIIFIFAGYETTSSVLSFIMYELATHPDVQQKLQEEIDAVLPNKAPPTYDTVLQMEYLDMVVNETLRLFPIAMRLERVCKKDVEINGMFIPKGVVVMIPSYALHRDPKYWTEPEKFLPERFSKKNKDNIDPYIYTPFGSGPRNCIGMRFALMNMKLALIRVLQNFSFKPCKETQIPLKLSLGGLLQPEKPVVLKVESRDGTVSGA
# Procedure, shortened: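 Luminescent CYP3A4 activity readout: compounds plus enzyme-substrate mix 10 min at room temperature, reaction started with NADPH regenerating system for 1 h, stopped with detection reagent, read after 20 min. Ketoconazole served as control.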
# [8] = molecular target: Cytochrome P450 2C9 (Homo sapiens) (UniProt P11712); assay: Cytochrome P450 family 2 subfamily C member 9 (CYP2C9) small molecule antagonists: luciferase biochemical (cell-free) qHTS assay (AID 1645842; active = well fitted curve in the direction sought with a large enough effect in the repeat runs; an effect the other way counts as inactive or inconclusive; also: nearly all actives have a fitted effect of over 55% in size); details: P450-Glo CYP2C9 enzyme assay, luciferin luminescence; series mostly up to 57.4 µM
# Cytochrome P450 2C9 (Homo sapiens), sequence (P11712 whole entry, looked up): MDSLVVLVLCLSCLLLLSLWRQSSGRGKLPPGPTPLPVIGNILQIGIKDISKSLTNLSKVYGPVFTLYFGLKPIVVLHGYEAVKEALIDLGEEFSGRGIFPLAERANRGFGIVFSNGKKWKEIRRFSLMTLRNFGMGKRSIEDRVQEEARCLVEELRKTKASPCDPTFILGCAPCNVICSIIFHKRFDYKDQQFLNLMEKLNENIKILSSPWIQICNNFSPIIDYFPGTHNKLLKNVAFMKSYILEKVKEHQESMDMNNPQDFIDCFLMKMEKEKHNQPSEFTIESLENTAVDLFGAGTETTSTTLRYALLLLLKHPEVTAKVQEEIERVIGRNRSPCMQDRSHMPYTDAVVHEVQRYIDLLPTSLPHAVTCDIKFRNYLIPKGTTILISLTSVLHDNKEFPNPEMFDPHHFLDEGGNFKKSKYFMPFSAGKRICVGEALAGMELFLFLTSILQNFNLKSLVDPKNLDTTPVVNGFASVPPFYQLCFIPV
# Procedure, shortened: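 Luminescence, after 20 min with luciferin detection reagent, reflected CYP2C9 turnover during a 1 h NADPH-driven reaction at 37C. Enzyme-substrate mix contained 0.4% bovine serum albumin and was preincubated with compound 10 min at room temperature.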
# [9] = A High-Content qHTS Against Drug Library for the Identification of Small Molecules that Inhibit DYT1 Early Onset Primary Dystonia-Associated Cell Pathology (AID 1645839; calls by dose curve); details: HEK293 Flp-In EGFP-delE TorsinA, punctate imaging, 48 h; series mostly up to 91.7 µM
# Procedure, shortened: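 In this high-content image screen, delE TorsinA mislocalization in inducible Flp-In 293 cells is scored as %pathology, with cell count serving as the counterscreen. Compound exposure lasts 48 h under tetracycline induction in reduced-serum medium.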
smiles,measurement,setting,value
COC(=O)[C@@H](N)CCCN=C(N)N[N+](=O)[O-],outcome,[1],inactive
same,outcome,[2],inactive
same,Potency,[3],inactive
O=C1CCCN1CC#CCN1CCCC1,outcome,[1],inactive
same,Potency,[3],inactive
Cc1nc(-c2ccc(-c3ccc(C(=O)N4CCc5cc6c(cc54)C4(CCN(C)CC4)CO6)cc3)c(C)c2)no1,outcome,[2],inactive
O=C(Cc1ccc(Cl)c(Cl)c1)N1CCCCC1CN1CCCC1 (centres undefined),outcome,[1],inactive
same,Potency,[3],inactive
O=C(Oc1ccc([N+](=O)[O-])cc1)N1CCC(C(O)(c2ccc3c(c2)OCO3)c2ccc3c(c2)OCO3)CC1,outcome,[2],inactive
CO[C@H]1CCC(O[C@H]2C[C@H]([C@]3(C)CC[C@]4(C[C@H](O)[C@@H](C)[C@@H]([C@@H](C)C=C(C)C(=O)[C@H](C)C[C@H](C)C(=O)O)O4)O3)O[C@]3(O[C@@H]([C@H]4O[C@@](O)(CO)[C@H](C)C[C@H]4C)C[C@H]3C)[C@H]2C)O[C@H]1C (some centres undefined),outcome,[2],inactive
CCN1C[C@]2(OC(=O)c3ccccc3NC(C)=O)CC[C@H](OC)[C@@]34[C@H]5CC6[C@@H](OC)C[C@](O)(C(C[C@@H]23)[C@@H]14)[C@@]5(O)[C@@H]6OC,outcome,[2],inactive
NC1=NC(=O)N2CC12 (centres undefined),outcome,[2],inactive
C#CC1(O)CCC2C3CCC4=CC(=O)CCC4(C)C3CCC21C (centres undefined),outcome,[2],inactive
C[C@@H]1CC[C@@]2(OC1)O[C@H]1C[C@H]3[C@@H]4CC=C5C[C@@H](O[C@@H]6O[C@H](CO)[C@@H](O[C@@H]7O[C@@H](C)[C@H](O)[C@@H](O)[C@@H]7O)[C@H](O)[C@@H]6O[C@@H]6O[C@@H](C)[C@H](O)[C@@H](O)[C@@H]6O)CC[C@]5(C)[C@@H]4CC[C@]3(C)[C@@H]1[C@H]2C,outcome,[2],inactive
O=C1CCC[C@@H]2[C@H]3CCCN4CCC[C@@H](CN12)[C@@H]34,outcome,[2],inactive
O=C(O)Cc1cnc[nH]1,outcome,[1],inactive
same,Potency,[3],inactive
CC(C)(C)[C@]1(O)C[C@@H]2OC(=O)C[C@@]23C(=O)O[C@@H]2OC(=O)[C@H](O)C213 (some centres undefined),outcome,[2],inactive
C=C[C@@H]1CN2CCC1C[C@H]2[C@H](O)c1ccnc2ccccc12 (some centres undefined),outcome,[2],inactive
COc1ccc2c(c1)[C@]13CCCCC1C(C2)N(C)CC3 (some centres undefined),outcome,[2],inactive
CC(=O)O[C@@]12CO[C@H]1C[C@H](O)[C@@]1(C)C(=O)[C@H](O)C3=C(C)[C@@H](O)C[C@@](O)([C@@H](OC(=O)c4ccccc4)[C@@H]21)C3(C)C,outcome,[2],inactive
O=S(=O)(F)Cc1ccccc1,outcome,[2],inactive
CC(C)(C)c1cc(C=C(C#N)C#N)cc(Br)c1O,outcome,[2],inactive
CC(C)NC(C)Cc1ccc(I)cc1 (centres undefined),outcome,[1],inactive
same,Potency,[3],inactive
CN[C@@H]1C[C@@H](c2ccc(Cl)c(Cl)c2)c2ccccc21,outcome,[1],inactive
same,Potency,[3],inactive
CC(O)=C(C#N)C(=O)Nc1cc(Br)ccc1Br,outcome,[2],inactive
NC(CP(=O)(O)O)C(=O)O (centres undefined),outcome,[1],inactive
same,Potency,[3],inactive
CCOC(=O)c1cncn1[C@H](C)c1ccccc1,outcome,[2],inactive
c1ccc2c(CN3CCNCC3)cccc2c1,outcome,[2],inactive
same,Potency,[4],inactive
same,max response,[5],15%
Clc1cnc(Oc2ccc(Oc3ncc(Cl)cc3Cl)cc2)c(Cl)c1,outcome,[1],inactive
same,Potency,[3],inactive
C=C[C@@H]1CN2CCC1C[C@@H]2[C@@H](O)c1ccnc2ccccc12 (some centres undefined),outcome,[2],inactive
CCCN1CCO[C@@H]2c3cc(O)ccc3OC[C@H]21,outcome,[1],inactive
same,Potency,[3],inactive
CC[C@H]1C=CC=CC[C@@H](C)[C@H](O)[C@@](C)(O)C(=O)[C@@H](C)[C@H](O)[C@@H](C)C(=O)[C@@H](C)[C@H](O)[C@@H](C)C=CC(=O)O[C@@H]2[C@@H](C)[C@H](CC1)O[C@]1(CC[C@H](C)[C@H](C[C@@H](C)O)O1)[C@H]2C,outcome,[2],inactive
CCCN(CCC)[C@@H]1CCc2ccc(O)cc2C1,outcome,[1],inactive
same,Potency,[3],inactive
CC(C)N[C@@H]1CCn2c(=O)[nH]c3cccc(c32)[C@@H]1O,outcome,[2],inactive
COC1=C[C@@H]2[C@@H]3Cc4ccc(OC)c(O)c4[C@]2(CCN3C)CC1=O,outcome,[2],inactive
COC1=CC(C)=C[C@@H](C)[C@@H](O)[C@@H](C)CC(C)=CC=C[C@H](OC)[C@H]([C@@H](C)[C@@H](O)[C@H](C)[C@@]2(O)C[C@@H](O)[C@H](C)[C@@H](C(C)C)O2)OC1=O,outcome,[2],inactive
CN1CCN(c2ccc([N+](=O)[O-])c3no[n+]([O-])c23)CC1,outcome,[2],inactive
same,Potency,[4],inactive
CC(C)Oc1cccnc1N(C)C1CCN(Cc2ccccc2)CC1,outcome,[1],inactive
same,Potency,[3],inactive
O=c1[nH]c2ccccc2n1C1CCN(Cc2ccc(-c3[nH]c4cc5ncnc5cc4nc3-c3ccccc3)cc2)CC1,outcome,[2],inactive
CCCCc1ccc(C(=O)O)nc1,outcome,[1],inactive
same,Potency,[3],inactive
same,Potency,[6],inactive
same,Potency,[7],inactive
same,Potency,[8],inactive
CC(N[C@H]1C[C@H]1c1ccccc1)c1ccc2c(c1)OCCO2 (some centres undefined),outcome,[2],inactive
C[C@H]1CCCC=CC2C[C@H](O)C[C@@H]2[C@H](O)C=CC(=O)O1 (some centres undefined),outcome,[2],inactive
same,Potency,[4],inactive
same,Potency,[5],70.8 nM (active)
CC[C@@H]1[C@@H](C)O[C@@](O)([C@@H](C)[C@H](O)[C@H](C)[C@H]2OC(=O)C=CC=C[C@@H](C)[C@@H]([C@@H](C)[C@@H](O)[C@H](C)[C@@]3(O)C[C@H](O[C@H]4C[C@H](O)[C@H](O)[C@H](C)O4)[C@H](CC)[C@@H](C)O3)OC(=O)C=CC=C[C@@H]2C)C[C@H]1O[C@H]1C[C@H](O)[C@H](O)[C@H](C)O1,outcome,[2],inactive
Nc1ccc(Cl)cc1,outcome,[2],inactive
COc1cc(C(O)CN)ccc1O (centres undefined),outcome,[1],inactive
same,Potency,[3],inactive
C[C@]12CCC3C(CC[C@H]4C[C@H](O)CC[C@]34C)C1CC[C@@H]2C(=O)CO (some centres undefined),outcome,[1],inactive
same,Potency,[3],inactive
CC(=Cc1csc(C)n1)[C@@H]1C[C@H]2O[C@@H]2CCC[C@H](C)[C@@H](O)[C@@H](C)C(=O)C(C)(C)[C@@H](O)CC(=O)O1,outcome,[2],inactive
same,Potency,[3],inactive
Nc1c(Cl)c(Cl)c(Cl)c(Cl)c1Cl,outcome,[2],inactive
same,Potency,[4],inactive
same,max response,[5],1.55%
same,Potency,[9],inactive
same,Potency,[6],inactive
same,Potency,[8],inactive
COc1ccc2c(c1)CN(C)CC2c1ccc(Cl)c(Cl)c1 (centres undefined),outcome,[2],inactive
same,Potency,[3],inactive
COc1ccc(C(=O)c2c(C)n(CCN3CCOCC3)c3cc(I)ccc23)cc1,outcome,[2],inactive
same,Potency,[3],inactive
CC=C(C)C(=O)N[C@@H](c1ccccc1)[C@@H](O)C(=O)O[C@H]1C[C@@]2(O)[C@@H](OC(=O)c3ccccc3)[C@@H]3[C@]4(OC(C)=O)CO[C@@H]4C[C@H](O)[C@@]3(C)C(=O)[C@H](OC(C)=O)C(=C1C)C2(C)C,outcome,[2],inactive
same,Potency,[3],inactive
